Screening data deposited in PubChem by National Center for Advancing Translational Sciences (NCATS).
TRHR PAM = qHTS for Small Molecule Agonists and Allosteric Enhancers of Human TRH Receptor: Primary Screen for Enhancers; AID 493056, 2011; TRHR cells, fluo-8 calcium fluorescence, EC20 TRH enhancement; enhancement, % at 2 µM; 360,000 compounds, 0.66% hits; in the data active = enhancement above about 30%; note: 0% is about no effect
Target sequence (P34981 whole entry, looked up): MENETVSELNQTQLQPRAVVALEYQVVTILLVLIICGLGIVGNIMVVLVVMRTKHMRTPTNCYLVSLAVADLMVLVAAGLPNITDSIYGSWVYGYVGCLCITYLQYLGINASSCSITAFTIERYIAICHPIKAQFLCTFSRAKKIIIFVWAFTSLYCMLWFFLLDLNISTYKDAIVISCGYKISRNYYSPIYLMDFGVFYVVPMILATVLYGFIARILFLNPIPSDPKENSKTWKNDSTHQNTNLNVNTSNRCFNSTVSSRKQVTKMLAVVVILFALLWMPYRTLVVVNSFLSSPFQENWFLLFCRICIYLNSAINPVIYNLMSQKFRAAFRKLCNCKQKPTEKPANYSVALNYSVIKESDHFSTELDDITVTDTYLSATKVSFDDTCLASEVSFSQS
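TRHR-expressing cells loaded with fluo-8 calcium dye were read kinetically (ex 480/em 530) during compound addition, then stimulated with an EC20 of TRH (10 nM final). Enhancement of the Gq-mediated intracellular calcium response was scored.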
D1 PAM = Potentiators of Human D1 Dopamine Receptor: qHTS; HEK293 TREx D1 cells, calcium flux, dopamine EC20 potentiation; potentiation, % at 10 µM; 360,000 compounds, 0.036% hits; AID 504651, 2011; in the data active = potentiation above about 30%; note: 0% is about no effect
GRP78 ERSR act = qHTS for Inducers of the Endoplasmic Reticulum Stress Response (ERSR) in Human Glioma: qHTS; U87-MG GRP78 promoter luciferase reporter, 16 h; 420,000 compounds, 0.02% hits; Potency, µM, for the others: at the highest dose activation, hits mostly activators; active = well fitted activation curve with a large enough effect; note: potency is the fitted concentration of half-maximal effect; series mostly up to about 76 µM; % of control where 0% means no effect; nearly all actives have a fitted effect of over 35% in size
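Stably transfected U87-MG human glioma cells carrying a GRP78-based luminescent sensor were seeded at 1000 cells/well, pin-dosed with compounds and incubated 16 h. Luciferase reagent was then added, and end-point luminescence was read after 10 min at room temperature.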
D1 antag = Antagonist of Human D 1 Dopamine Receptor: qHTS; D(1A) dopamine receptor (Homo sapiens), P21728; AID 504652, 2011; activity change, negative = inhibition, % at 10 µM; 360,000 compounds, 3.2% hits; HEK293 TREx D1 cells, calcium flux, dopamine EC80; active compounds read low; in the data active = activity change below about -30%; note: % is set by controls: 0 for no effect and ±100 for the full control effect
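Kinetic fluorescence of a calcium dye serves as the read-out. D1-expressing Hek293 Trex cells, induced overnight at 30 C, are exposed to compound for 180 s before an EC80 dopamine addition, then read 180 s further.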
D1 ag = Allosteric Agonists of the Human D1 Dopamine Receptor: qHTS | HEK293 T-REx D1 cells, calcium flux, agonist mode | activation, % at 2 µM | 360,000 compounds, 1% hits | AID 504660, 2011; note: 0% is about no effect
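Agonism was scored from calcium flux recorded over 180 s (1 read/s) after pintool compound addition, following a 10-cycle baseline. Cells were inducible force-coupled HEK293 TREx D1, plated overnight at 30 C and loaded with no-wash calcium dye.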
TRHR ag = qHTS for Small Molecule Agonists and Allosteric Enhancers of Human TRH Receptor: Primary Screen for Agonists. AID 493084, 2011. 360,000 compounds, 0.18% hits. activation, % at 2 µM. Thyrotropin-releasing hormone receptor (Homo sapiens), P34981. TRHR cells, calcium flux fluo-8, FDSS agonist mode; note: 0% is about no effect
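In this calcium-flux screen, cells bearing human TRHR are dye-loaded with fluo-8, baselined for 10 cycles, then exposed to library compounds; positive kinetic calcium responses during the agonist phase mark hits, with TRH as control.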
The depositor's hits bear a star; · = no result shown; ! = not confirmed by another sample. Only some compounds are listed: those with a hit (about 4% of all), similar ones and a draw of the others. Cut-off read from the data, not from the text of the source, unless noted: active = activation above about 30%; inactive = the rest.

SMILES	TRHR PAM	D1 PAM	GRP78 ERSR act	D1 antag	D1 ag	TRHR ag
Cc1ncc(CO)c(CNc2ccc(Oc3ccccc3)cc2)c1O	-5.4	-8.3	-2.8%	-37.0*	10.4	0.1
COC(=O)[C@@]12CCCN1[C@H](c1ccc(-c3ccc(OC)cc3)c(OC)c1)[C@H]1C(=O)N(C)C(=O)[C@H]12	0.3	-0.7	-2.1%	1.0	0.2	-0.3
COCCN(C(=O)COC(=O)C(c1ccccc1)c1ccccc1)c1c(N)n(Cc2ccccc2)c(=O)[nH]c1=O	-0.5	0.7	-1.4%	0.5	5.1	0.6
CC(C)(C)c1ccc(C(=O)N2CCC2(C)C(=O)NCc2cccs2)cc1 (configuration not stated)	·	·	-2.8%	·	·	·
CCOC(=O)C1=C(CN2CCN(C(=O)OCC)CC2)NC(=O)NC1c1ccc2c(c1)OCO2 (configuration not stated)	-0.1	-1.2	-3.6%	-9.5	1.0	0.0
CCOCCCNC(=O)Cc1c(C(=O)O)[nH]c2ccc(Cl)cc12	-2.3	-4.9	-0.5%	-0.1	0.0	0.1
O=S(=O)(NCc1ccccc1)NCc1cccc(C(F)(F)F)c1	-9.7	-7.6	-1.5%	-38.1*	0.9	-1.0
O=S(=O)(c1ccc(SCCOc2cccc(Br)c2)nc1)N1CCCC1	-3.3	1.6	-5.8%	-14.9	17.6	3.2
Cc1ccc(C(=O)NC(=S)NNC(=O)c2ccccc2O)cc1	2.5	-0.8	4.8%	-16.4	55.2*	2.6
Cc1ccc(CNC(=O)CN2Cc3ccccc3C2=O)cc1	2.4	-5.3	-1.8%	-37.4*	-0.4	-0.1
COCCOC1CCN(Cc2cn(Cc3ccccc3)nc2-c2cc3ccccc3o2)CC1	-4.8	0.2	-4.6%	7.7	7.1	0.5
O=C(NCCCn1ccnc1)c1ccc2ccccc2c1	-1.8	-6.7	-0.5%	-37.0*	2.8	0.0
c1ccc2c(c1)oc1c(NCC3CCCO3)ncnc12 (configuration not stated)	36.9*	-8.6	6.5%	8.1	1.6	0.0
COC(=O)c1ccc(Nc2ncnc3c2cnn3-c2cccc(C)c2)cc1	13.3	-11.8	3.6%	-37.9*	0.9	1.5
CCN(CC)CCSc1nc2ccccc2n1Cc1ccccc1	-0.7	-17.2	1.3%	-38.6*	10.8	0.3
O=C(Cn1nnc(-c2ccc(Cl)cc2)n1)NC1CC2CCC1C2 (configuration not stated)	9.5	-6.2	0.6%	-33.5*	1.8	-0.1
CCOC(=O)c1ccc(NC(=O)c2oc(=O)c3ccccc3c2-c2ccccc2)cc1	19.6	-0.5	-2.2%	-48.2*	4.6	1.1
O=C(Oc1cc(-c2ccccc2)no1)c1cccc(C(F)(F)F)c1	-3.1	-2.9	-5.7%	-5.4	4.2	0.5
COc1ccc(-c2cc(-c3cccs3)c(C#N)c(SCC(=O)NCc3ccccc3)n2)cc1	3.2	4.3	-6.2%	10.8	0.6	0.1
CCOC(=O)c1ccc(NC(=O)CSc2nc(-c3cccs3)cc(C(F)(F)F)c2C#N)cc1	-3.8	-0.9	-1.0%	-7.6	50.0*	16.4
CC(C)(C#CC(O)(c1ccccc1)c1ccccc1)N1CCCC1	3.1	-3.9	-3.5%	-71.5*	7.5	1.7
O=C(COc1ccc(S(=O)(=O)Nc2ccc(Cl)cc2)cc1)N1CCOCC1	2.3	-4.5	-1.5%	-13.4	31.1*	2.2
COc1ccc(NC(=O)Cn2cc(C(=O)c3ccco3)c3ccccc32)cc1	3.0	-4.9	-6.7%	-86.8*	-0.2	0.3
CNC(=O)c1[nH]cnc1C(=O)N[C@@H](C)C(=O)OCc1ccccc1	0.3	2.7	0.5%	-33.5*	7.4	-1.2
O=C(Nc1ccc([N+](=O)[O-])cc1)Nc1ccc(OC(F)F)c(Cl)c1	-7.7	-16.8	-13.3%	-49.4*	25.0	2.5
SMILES	TRHR PAM	D1 PAM	GRP78 ERSR act	D1 antag	D1 ag	TRHR ag
Cc1cc2c(c(=O)n1CCc1ccccc1)C(C(C)C)C(C#N)=C(N)O2 (configuration not stated)	3.1	-12.4	-4.5%	-32.1*	2.6	-1.7
CCOc1ccc(CNC(=O)C2CCCN(S(=O)(=O)N(C)c3ccc(F)cc3)C2)cc1OC (configuration not stated)	10.4	-5.5	-4.8%	-26.6	34.5*	-0.3
O=C(CCSCc1ccccc1Cl)NCc1ccc(F)cc1Cl	2.3	-0.8	-2.7%	-19.1	68.0*	-0.1
COc1cc2c(C(=O)N3CCN(c4cccc(Cl)c4)CC3)cn(C)c(=O)c2cc1OC	2.2	0.7	0.2%	-4.2	0.9	-0.3
CC(=O)N1CCCc2cc(S(=O)(=O)N3CCCC(C(=O)Nc4cc(C)ccc4C)C3)ccc21 (configuration not stated)	-1.6	-2.9	-3.7%	-0.6	0.9	-1.0
CCN(C(=O)Cn1c(=O)n(Cc2ccc3c(c2)OCO3)c(=O)c2ccc(C(=O)NC3CCCCC3)cc21)c1cccc(C)c1	-2.5	-2.0	-3.1%	-53.9*	7.1	1.3
CCN(CC)C(=O)Cn1cc(C(=O)C(=O)NCc2ccccn2)c2ccccc21	-1.5	2.5	-4.7%	1.8	1.7	0.5
Cc1nc(CN(C)C(=O)c2cc(COc3ccc4ncccc4c3)on2)cs1	-3.6	-2.0	1.0%	-37.3*	15.9	0.7
CCOc1ccc(-n2c(Cc3ccccc3)nnc2SCc2nc(-c3ccccc3OC)no2)cc1	-7.5	0.1	-3.9%	2.1	17.1	0.8
O=C(COC(=O)c1ccc(O)cc1)c1ccc(S(=O)(=O)N2CCCCC2)cc1	-7.1	-9.2	-1.2%	-31.1*	9.5	-0.3
Cc1ccc(-c2nnn(CC(=O)N3CCCCC3)n2)cc1	-1.1	27.5	4.6%	8.1	0.3	0.0
COc1ccc(C(=O)Nc2sc3c(c2C(=O)O)CC(C)(C)OC3)cc1	2.4	3.1	1.7%	-12.2	-0.6	-0.3
O=C(CCc1ccccc1)NNC(=S)NC(=O)c1ccccc1	-4.8	-10.2	-0.1%	-9.1	1.0	-0.2
Cc1cc(C)c([N+](=O)[O-])cc1-c1ccc(/C=N/c2c(-c3ccco3)nc3ccccn23)o1	-1.4	1.0	-5.1%	-49.5*	1.7	1.5
Cc1c(OC(C)C(=O)NCCN2CCOCC2)ccc2c3c(c(=O)oc12)CCCC3 (configuration not stated)	-3.8	-1.9	5.3%	-0.1	3.8	0.1
COc1ccccc1CNC(=O)c1cc(-c2ccc(F)cc2C)n[nH]1	·	·	2.9%	·	·	·
COc1ccc(-c2cc(C(F)(F)F)c(C#N)c(SCC(=O)Nc3ccccc3F)n2)cc1	6.4	-2.9	-3.6%	-18.2	20.6	8.0
COc1ccc(C(=O)N2CC3(C)CC2CC(C)(C)C3)cc1 (configuration not stated)	-2.8	-6.3	-4.5%	-31.5*	1.0	-0.3
COc1ccc(NC(=O)CNC(=O)C23CC4CC(CC(C4)C2)C3)c(OC)c1	-0.1	-2.1	-6.0%	11.2	1.8	-0.2
